Out of some 310,000 compounds screened, about 14,000 (4.5%) showed an effect of 50% or more. Effects have a minus sign here. Only a selection was taken, and strong results are over-represented in it overall.
target: human ether-à-go-go-related gene (hERG) potassium channel (human, UniProt Q12809); experiment: primary screen, population patch clamp on CHO cells stably expressing hERG; higher = less effect of the substance
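Further: peak tail current of the secondary pulse compared with the same well before compound.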

Chain of human ether-à-go-go-related gene (hERG) potassium channel (Q12809 whole entry, looked up): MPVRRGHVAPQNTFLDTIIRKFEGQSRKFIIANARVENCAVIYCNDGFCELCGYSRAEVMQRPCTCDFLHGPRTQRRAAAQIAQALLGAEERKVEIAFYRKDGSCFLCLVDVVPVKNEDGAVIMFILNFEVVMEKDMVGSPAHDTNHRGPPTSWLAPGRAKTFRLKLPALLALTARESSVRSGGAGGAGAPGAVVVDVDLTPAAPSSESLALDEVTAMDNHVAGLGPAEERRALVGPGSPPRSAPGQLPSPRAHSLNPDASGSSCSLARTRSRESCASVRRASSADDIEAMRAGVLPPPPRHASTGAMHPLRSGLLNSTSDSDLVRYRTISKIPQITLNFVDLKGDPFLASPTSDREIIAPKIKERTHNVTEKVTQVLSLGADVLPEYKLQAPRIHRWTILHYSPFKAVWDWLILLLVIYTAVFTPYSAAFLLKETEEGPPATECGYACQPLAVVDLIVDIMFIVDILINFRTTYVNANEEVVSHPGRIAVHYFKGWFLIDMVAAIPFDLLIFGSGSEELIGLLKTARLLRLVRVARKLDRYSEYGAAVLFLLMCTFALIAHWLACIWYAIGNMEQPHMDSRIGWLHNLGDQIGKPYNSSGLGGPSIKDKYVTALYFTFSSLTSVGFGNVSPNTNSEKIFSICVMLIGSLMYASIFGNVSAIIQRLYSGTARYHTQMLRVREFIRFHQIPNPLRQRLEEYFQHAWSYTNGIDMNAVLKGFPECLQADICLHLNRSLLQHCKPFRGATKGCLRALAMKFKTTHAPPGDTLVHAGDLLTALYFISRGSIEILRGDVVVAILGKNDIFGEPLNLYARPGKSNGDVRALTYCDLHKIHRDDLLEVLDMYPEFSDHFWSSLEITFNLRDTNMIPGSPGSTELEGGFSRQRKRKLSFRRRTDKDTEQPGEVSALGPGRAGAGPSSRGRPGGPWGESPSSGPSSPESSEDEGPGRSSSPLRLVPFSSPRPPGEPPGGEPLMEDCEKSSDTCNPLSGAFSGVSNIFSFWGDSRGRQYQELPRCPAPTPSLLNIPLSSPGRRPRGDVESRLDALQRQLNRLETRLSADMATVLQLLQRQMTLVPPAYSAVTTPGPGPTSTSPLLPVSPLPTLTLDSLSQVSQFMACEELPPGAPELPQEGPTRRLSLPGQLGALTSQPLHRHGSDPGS

| Structure (SMILES) | hERG current change (%, negative = inhibition) at 10uM [%] |
| --- | --- |
| COc1ccc(N2CCN(C(CNC(=O)COc3ccccc3)c3ccco3)CC2)cc1 (centres unmarked) | -67 |
| COc1cc2c(cc1C1NC(=S)NC(C)=C1C(N)=O)CCCC2 (centres unmarked) | 9.6 |
| CCN(Cc1ccccc1)C(=O)C1CCN(Cc2sccc2C)CC1.O=C(O)C(=O)O | -44.3 |
| CCCCC(=O)Nc1ccc2c(c1)C(=O)NC2=O | 2.21 |
| O=C(CN1C(=O)c2ccc([N+](=O)[O-])cc2C1=O)NCc1ccco1 | 12.4 |
| COCc1ccc(C(=O)N2CCCC(N3CCN(c4ccc(F)cc4)CC3)C2)o1 (centres unmarked) | -47.3 |
| COC(=O)c1ccc(CSc2ccc3nnc(-c4ccccc4)n3n2)o1 | -53.5 |
| CC1CCCC(C)N1CC(O)COCc1ccccc1.Cl (centres unmarked) | 5.08 |
| COCCN(CCOC)CC(O)COC(c1ccccc1)c1ccccc1 (centres unmarked) | -35.9 |
| Cc1cc(Br)ccc1NS(=O)(=O)c1c(C)[nH]c(=O)[nH]c1=O | 11.6 |
| COc1ccc(CCNC(=O)c2c(C)nc3ccccn23)cc1OC | -64.3 |
| CCOC(=O)C1(CC2CCCCO2)CCN(Cc2nc3ccccc3nc2C)CC1 (centres unmarked) | -21.2 |
| CCOc1ccc2oc(C(=O)O)c(C)c2c1 | 4.62 |
| COC(=O)c1ccc(NC(=O)CSCc2ccccc2)cc1 | -13.8 |
| Cc1cc(C)c(S(=O)(=O)c2c(C)cccc2C)c(OCC(C)C)n1 | 2.76 |
| Cc1nc(N2CCN(c3ccccn3)CC2)c2c(C)c(C(=O)Nc3c(F)cc(F)cc3Br)sc2n1 | -14.4 |
| O=C(NCCNc1ccc2ccccc2c1)c1cccn2c(=O)c3sccc3nc12 | -6.94 |
| CCCNC(=O)c1cccc(NC(=O)C(C)C)c1 | -25.4 |
| CCOC(=O)N1CCN(CC(=O)Nc2ccc(C)c(Br)c2)CC1.Cl | -16.1 |
| Cc1ccc(C(=O)NCCNC(=O)c2ccccn2)cc1 | 12.9 |
| Cc1ccc(-c2cc(C(F)(F)F)n3ncc(C(=O)N4CCCCC4c4cccnc4)c3n2)cc1 (centres unmarked) | 4.63 |
| CC(=O)Nc1ccc(NCc2cccs2)cc1 | 6.07 |
| COc1ccc(-n2c(-c3ccccc3[N+](=O)[O-])nc3ccccc3c2=O)cc1 | -68.7 |

| Structure (SMILES) | hERG current change (%, negative = inhibition) at 10uM [%] |
| --- | --- |
| CCCCCCCN1CCN=C1Nc1ccccc1 | -58 |
| CC(C)=Cc1oc2ccc([N+](=O)[O-])cc2c1N1CC(C)OC(C)C1 (centres unmarked) | 18.7 |
| CCOc1ccc(CCNC(=O)Cn2cccc2C(=O)c2ccccc2)cc1OCC | -2.85 |
| CCn1cc(/C=C(\NC(=O)c2ccccc2F)C(=O)NCCCn2ccnc2)c2ccccc21 | -69 |
| CCCCCn1c(=O)c(C(=O)Nc2cccc(C)c2)c(O)c2ccccc21 | 20.7 |
| COc1ccc(-c2cnnn2-c2ccc(NC(=O)/C=C/c3ccc(OC)c(OC)c3)cc2)cc1 | -5.92 |
| CN(C)Cc1nc2c(c(=O)[nH]1)C1(CCCCC1)Cc1ccccc1-2 | -11.7 |
| CN1CCN(C(=O)N2c3ccccc3CCc3ccccc32)CC1 | 11.9 |
| O=C(CN1C(=O)C2C3C=CC(C4CC34)C2C1=O)Nc1cccc2ncccc12 (centres unmarked) | 0.881 |
| COc1cc(CNCc2ccccn2)ccc1OCC(N)=O.Cl | -0.0507 |
| Cl.NS(=O)(=O)c1cccc(N2CCNCC2)c1 | 11.7 |
| CC(OC(=O)CSc1ccc([N+](=O)[O-])cc1)C(=O)NC1CC1 (centres unmarked) | -14.7 |
| Cc1cc2cc(CN(Cc3cccs3)C(=S)NCc3ccco3)c(=O)[nH]c2cc1C | -13.9 |
| CCC(=O)NC(=S)Nc1ccc(NC(=O)COc2ccc(Cl)cc2Cl)cc1 | 10.7 |
| O=c1cc(CSc2nnc(Nc3ccccc3)s2)nc2sccn12 | -27.6 |
| CC(=O)Nc1ccc(SC[C@H](Cc2ccccc2)N2CC[C@@H](C)CCC2=O)cc1 | -8.11 |
| CN(Cc1ccccc1)C(=O)c1ccccc1NC(=O)c1ccccc1 | -12.7 |
| CN(CC(=O)Nc1ccccc1Cl)C(=O)CN1C(=O)NC(c2ccccc2)(c2ccccc2)C1=O | -66.8 |
| O=C(Nc1ccccc1Cl)c1cc(S(=O)(=O)N2CCOCC2)cs1 | -9.07 |
| CCN1CCN(c2cc(C)c3cc(NC(=O)c4ccncc4)ccc3n2)CC1 | -21.4 |
| Cc1ccc(-n2c(SCC(=O)N3CCCC3)nc3c(c2=O)SCC3)cc1 | 5.3 |
| Cc1ccc(F)cc1NC(=O)N1CCCN(c2ccc(C(F)(F)F)cn2)CC1 | -43.3 |
| CCOc1ccc(Nc2nc(N3CCOCC3)nc(N3CCOCC3)n2)cc1 | -17.9 |

| Structure (SMILES) | hERG current change (%, negative = inhibition) at 10uM [%] |
| --- | --- |
| C=CCCc1ccc(C#N)c(SCc2c(C(=O)OCC)c3cc(OC(C)=O)c(Br)cc3n2C)n1 | -1.18 |
| CCCCc1cc(C(=O)Cc2ccccn2)c(O)cc1O | 16.9 |
| COCCNC(=O)c1cccc(OC2CCN(Cc3ccc(F)c(OC)c3)CC2)c1 | -16.2 |
| O=C(O)c1ccc(COc2ccc([N+](=O)[O-])cc2)o1 | 23.2 |
| Cc1ccc(OCC(=O)Nc2ccc3c(c2)nc(CCN2CCC(C)CC2)n3C)cc1 | -70.6 |
| COc1ccccc1N1CCN(C(=O)c2cc(C)oc2C)CC1 | 21 |
| OC(CNCc1ccc2c(c1)OCO2)COc1ccccc1 (centres unmarked) | -5.74 |
| COc1cc(Cl)ccc1OCc1cc(C(=O)NC(C)Cc2cccnc2)no1 (centres unmarked) | -30.7 |
| Cc1ccc(C(CNS(=O)(=O)c2ccc(Br)cc2)N2CCN(C)CC2)cc1 (centres unmarked) | -72.4 |
| CN(C)CCCN(C(=O)c1ccc(S(=O)(=O)N(C)C2CCCCC2)cc1)c1nc2ccc(F)cc2s1.Cl | -71.9 |
| Cc1ccc(C(=O)NCCC(=O)NCc2ccco2)cc1 | 9.59 |
| Cc1n[nH]c(C)c1S(=O)(=O)N1CCCC(C(=O)N2CCN(c3ccc(Cl)cc3)CC2)C1 (centres unmarked) | -75.1 |
| COc1cc(C(C)=O)ccc1OC(=O)C(C)N1C(=O)c2ccccc2C1=O (centres unmarked) | -13 |
| O=C1OC/C(=C(/O)c2ccc(Cl)cc2)C1=O | 17 |
| CCc1nnc(NC(=O)CCC(=O)N2CCN(CCOc3ccc(C)cc3)CC2)s1 | -20.2 |
| Cc1cccc(OCC(=O)Nc2ccc3c(c2)nc(CCN2CCC(C)CC2)n3C)c1 | -68.7 |
| Cc1cc([N+](=O)[O-])nn1CCCC(=O)N1CCN(c2ccc(F)cc2)CC1 | -53.2 |
| CCCn1cc(CN2CCCC(CNC(=O)c3ccc(F)cc3)C2)c(C)n1 (centres unmarked) | -25.5 |
| Cc1ncsc1C(=O)N1N=C2/C(=C/c3ccccc3)CCCC2C1c1ccccc1 (centres unmarked) | -0.298 |
| CCOc1cccc(SCc2noc(C(=O)NCC3CCCO3)c2C(=O)O)c1 (centres unmarked) | 32.2 |
| Cc1c(CCOC(=O)CC23CC4CC(CC(C4)C2)C3)sc[n+]1Cc1ccccc1.[Cl-] | -42.1 |
| COC(=O)C1=C(C)N(Cc2cccnc2)C(=O)/C1=C\c1cccs1 | -89 |
| Cc1c(Cl)c([N+](=O)[O-])nn1CCCC(=O)N1CCN(c2ccccc2)CC1 | -58 |

| Structure (SMILES) | hERG current change (%, negative = inhibition) at 10uM [%] |
| --- | --- |
| CCc1ccccc1NC(=S)N(CCN(C)C)C(C)c1cccnc1 (centres unmarked) | -7.25 |
| COc1ccc(CN2CCN(Cc3ccccc3C(F)(F)F)CC2)c(OC)c1.O=C(O)C(=O)O | -74.2 |
| Cc1ccccc1OCCn1c(CCNC(=O)C(C)C)nc2ccccc21 | -6.24 |
| Cc1ccc(S(=O)(=O)N2c3ccccc3OCC2C(C)(C)C)cc1 (centres unmarked) | 4.08 |
| N#CCC(=O)N/N=C/c1ccccc1Cl | 6.55 |
| COc1cccc2cc(/C(=N/O)c3ccc(Br)cc3)oc12 | 5.41 |
| O=C(NCCOc1ccccc1)c1cc([N+](=O)[O-])ccc1N1CCOCC1 | -62.1 |
| O=C(/C=C/c1ccc2c(c1)OCO2)Nc1nc(-c2ccc(F)cc2F)cs1 | 9.08 |
| COC(=O)c1cc(S(=O)(=O)NCC2CCN(CCc3cccs3)CC2)cn1C | -49.6 |
| O=C(N/C(=C/c1ccc([N+](=O)[O-])cc1)C(=O)N1CCOCC1)c1ccco1 | -70.1 |
| CC(C)Cc1ccc(CN2CCCC(NC(=O)CCN3CCCCC3=O)C2)cc1 (centres unmarked) | -45.3 |
| CC12CCC(C(=O)Nc3cccc(Cl)c3Cl)([C@H](Br)C1=O)C2(C)C (some centres unmarked) | -39.6 |
| C=CCN(CC=C)C(=S)Nc1ccc(OC)c(OC)c1 | 10.3 |
| CCn1cc(C(=O)N2CCn3c(nc4ccccc43)C2)c(=O)c2ccc(C)nc21 | -12.4 |
| NS(=O)(=O)c1ccc2nc(NC(=O)c3ccncc3)sc2c1 | 13.9 |
| CC1CCN(CC(=O)Nc2ccccc2-c2ccccc2)CC1 | -25.1 |
| C=C[C@@H]1c2cc(C)ccc2N(S(=O)(=O)c2ccc(C)cc2)[C@H](c2ccccc2C(F)(F)F)C1(C#N)C#N | 7.01 |
| CC(=O)[C@@H]1[C@@H](C)N(Cc2ccccc2)C(=O)N[C@H]1c1cccc(C(F)(F)F)c1 | 5.55 |
| COc1ccc(C(=O)N/N=C(\C)Cn2nc([N+](=O)[O-])cc2C)cc1 | -15.8 |
| CCN(CC)C(=O)C1CCCN(C/C(C)=C/c2ccccc2)C1 (centres unmarked) | -30.7 |

Source: article PMC4336329 (PLoS ONE, 2015)
